Data from PubChem BioAssay (NCI).
About 79,000 compounds went through this panel and 15% of them were active in at least one assay; those are over-represented in the sample as a whole. Active and inactive are the calls of the source. Cut-off read from the data, not from the text of the source: active = growth inhibition above about 70%; inactive = the rest.

What was measured:
[1] = NCI Yeast Anticancer Drug Screen. Data for the wt2 strain (AID 169);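 note: 0% = growth of vehicle-treated yeast cultures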; conditions: S. cerevisiae wt2 strain growth inhibition, active compounds read high
How it was run: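 Treated yeast vs. vehicle-treated yeast: growth inhibition determined.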

[2] = NCI Yeast Anticancer Drug Screen. Data for the mlh1 strain (AID 171);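 note: 0% = growth of vehicle-treated control cultures of the same strain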; conditions: S. cerevisiae mlh1 strain growth inhibition, active compounds read high
How it was run: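 A yeast strain with a defined genetic lesion serves as the test organism. Cultures receive compound or vehicle, and growth is measured.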

[3] = NCI Yeast Anticancer Drug Screen. Data for the sgs1 strain (AID 173);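 note: 0% = growth of vehicle-only control cultures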; conditions: S. cerevisiae sgs1 mutant, active compounds read high
How it was run: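 A genetically defined yeast mutant is incubated with the test compound, and its growth is compared to that of the same strain given vehicle.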

[4] = NCI Yeast Anticancer Drug Screen. Data for the mlh1 rad18 strain (AID 175); conditions: S. cerevisiae mlh1 rad18 strain growth inhibition, active compounds read high
How it was run: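 Steps: expose repair-defective yeast to compound; measure growth; express inhibition against vehicle-treated controls.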

[5] = NCI Yeast Anticancer Drug Screen. Data for the rad18 strain (AID 177); conditions: S. cerevisiae rad18 mutant growth inhibition, active compounds read high
How it was run: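 Measured value is growth inhibition of a yeast strain bearing a DNA repair alteration, referenced to vehicle-treated cells.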

[6] = NCI Yeast Anticancer Drug Screen. Data for the rad52 strain (AID 147);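 note: 0% = growth of vehicle-treated control cultures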; conditions: S. cerevisiae rad52 mutant growth inhibition, active compounds read high
How it was run: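 Here a repair-compromised yeast strain receives each compound; its growth is then quantified and normalised to vehicle-only controls.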

[7] = NCI Yeast Anticancer Drug Screen. Data for the wt1 strain (AID 149);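 note: 0% = growth of vehicle-treated wt1 cultures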; conditions: S. cerevisiae wt1 strain (SPY 50644) growth inhibition, active compounds read high
How it was run: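 Measured: growth of wt1 yeast under compound versus vehicle treatment, reported as inhibition.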

[8] = NCI Yeast Anticancer Drug Screen. Data for the rad50EPP+ strain (AID 151);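 note: 0% = growth of vehicle-treated control cultures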; conditions: S. cerevisiae rad50 mutant strain, active compounds read high
How it was run: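 Read-out is yeast growth inhibition relative to vehicle; cells used were the rad50EPP+ strain.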

[9] = NCI Yeast Anticancer Drug Screen. Data for the mgt1 strain (AID 153); conditions: S. cerevisiae mgt1 mutant growth inhibition, active compounds read high
How it was run: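 Measured: inhibition of mgt1 yeast growth by compound, normalized to vehicle-treated cultures.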

[10] = NCI Yeast Anticancer Drug Screen. Data for the rad50 strain (AID 155);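 note: 0% = growth of vehicle-only cultures of the same strain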; conditions: S. cerevisiae rad50 strain growth inhibition, active compounds read high
How it was run: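 Growth of the mutant yeast was measured after compound exposure and referenced to vehicle-treated cultures.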

[11] = NCI Yeast Anticancer Drug Screen. Data for the mec2-1 strain (AID 157); conditions: S. cerevisiae mec2-1 strain, active compounds read high
How it was run: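 Using mec2-1 yeast: add compound, measure growth, express inhibition versus vehicle-treated cultures.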

[12] = NCI Yeast Anticancer Drug Screen. Data for the rad14 strain (AID 159);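 note: 0% = growth of vehicle-treated control cultures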; conditions: S. cerevisiae rad14 strain growth inhibition, active compounds read high
How it was run: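 Here, inhibition of yeast growth was measured after compound exposure, using a strain with a genetic defect in DNA damage repair and vehicle-treated cultures as the reference.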

[13] = NCI Yeast Anticancer Drug Screen. Data for the sgs1 mgt1 strain (AID 161);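 note: 0% = growth of cultures given vehicle only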; conditions: S. cerevisiae sgs1 mgt1 strain, active compounds read high
How it was run: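 Percent growth inhibition was derived by comparing compound-exposed mutant yeast with vehicle-exposed cultures. The strain carries alterations in DNA damage repair.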

[14] = NCI Yeast Anticancer Drug Screen. Data for the CLN2oe strain (AID 163);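 note: 0% = growth of vehicle-only control cultures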; conditions: S. cerevisiae CLN2oe strain, active compounds read high
How it was run: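 Whole-cell yeast growth assay. A strain engineered for altered cell-cycle control received compound, and inhibition relative to vehicle-treated cultures was recorded.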

[15] = NCI Yeast Anticancer Drug Screen. Data for the cln2 rad14 strain (AID 165);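 note: 0% = growth equal to vehicle treated cultures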; conditions: S. cerevisiae cln2 rad14 strain, active compounds read high
How it was run: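 Yeast strain cln2 rad14, bearing defects in cell cycle control and DNA repair, serves as the test system; values reflect growth inhibition compared with vehicle.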

[16] = NCI Yeast Anticancer Drug Screen. Data for the bub3 strain (AID 167); conditions: S. cerevisiae bub3 mutant strain, active compounds read high
How it was run: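 Whole-cell yeast assay. The mutant strain was incubated with compounds, and growth inhibition was determined by comparison with vehicle-treated cells.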

[17] = at 5.0 µM (retest, dose inferred, filed as 0.5)
[18] = at 50.0 µM (retest, dose inferred, filed as 5.0)

Measured: growth inhibition

CC(C)(CN1CCCCC1)C(=O)/C=C/c1c(Cl)cccc1Cl
active: [1]; at 11.0 µM 71% | [1]; at 33.0 µM 98% | [1]; at 100.0 µM 98% | [2]; at 33.0 µM 90% | [2]; at 100.0 µM 97% | [3]; at 11.0 µM 73% | [3]; at 33.0 µM 98% | [3]; at 100.0 µM 98% | [4]; [18] 98% | [4]; at 50.0 µM 87.7% | [5]; at 11.0 µM 89% | [5]; at 33.0 µM 98% | [5]; at 100.0 µM 98%
inactive: [1]; at 1.2 µM 19% | [1]; at 3.7 µM 28% | [2]; at 1.2 µM 1% | [2]; at 3.7 µM 14% | [2]; at 11.0 µM 38% | [3]; at 1.2 µM 0% | [3]; at 3.7 µM 38% | [4]; [17] 30% | [5]; at 1.2 µM 31% | [5]; at 3.7 µM 57%

C[C@H](CCC1=NC(C)(C)CO1)C1CCC2[C@@H]3C(O)C[C@@H]4CC(O)CC[C@]4(C)C3CC[C@@]21C (some centres undefined)
active: [6]; at 33.0 µM 70% | [6]; at 100.0 µM 99% | [7]; at 100.0 µM 99% | [9]; at 33.0 µM 71% | [9]; at 100.0 µM 100% | [10]; at 33.0 µM 76% | [10]; [18] 95% | [10]; at 50.0 µM 99.4% | [10]; at 100.0 µM 99% | [11]; at 33.0 µM 84% | [11]; [18] 98% | [11]; at 50.0 µM 99.8% | [11]; at 100.0 µM 100% | [12]; at 33.0 µM 99% | [12]; at 100.0 µM 100% | [13]; [18] 98% | [13]; at 50.0 µM 99.7% | [14]; at 100.0 µM 99% | [15]; [18] 96% | [15]; at 50.0 µM 97.9% | [16]; at 33.0 µM 79% | [16]; [18] 98% | [16]; at 50.0 µM 98.5% | [16]; at 100.0 µM 99% | [1]; at 33.0 µM 95% | [1]; at 100.0 µM 100% | [2]; at 33.0 µM 87% | [2]; at 100.0 µM 100% | [3]; at 33.0 µM 90% | [3]; at 100.0 µM 100% | [4]; [18] 98% | [4]; at 50.0 µM 99.4% | [5]; at 33.0 µM 96% | [5]; at 100.0 µM 99%
inactive: [6]; at 1.2 µM -3% | [6]; at 3.7 µM -5% | [6]; at 11.0 µM -9% | [7]; at 1.2 µM -3% | [7]; at 3.7 µM -5% | [7]; at 11.0 µM -11% | [7]; at 33.0 µM 37% | [8]; at 1.2 µM -4% | [8]; at 3.7 µM -3% | [8]; at 11.0 µM -3% | [8]; at 33.0 µM -4% | [8]; at 100.0 µM 25% | [9]; at 1.2 µM -7% | [9]; at 3.7 µM -8% | [9]; at 11.0 µM -9% | [10]; at 1.2 µM -3% | [10]; at 3.7 µM -4% | [10]; [17] 1% | [10]; at 11.0 µM -8% | [11]; at 1.2 µM -5% | [11]; at 3.7 µM -3% | [11]; [17] -2% | [11]; at 11.0 µM -6% | [12]; at 1.2 µM -4% | [12]; at 3.7 µM -4% | [12]; at 11.0 µM 1% | [13]; [17] 3% | [14]; at 1.2 µM -6% | [14]; at 3.7 µM -12% | [14]; at 11.0 µM -11% | [14]; at 33.0 µM 62% | [15]; [17] 1% | [16]; at 1.2 µM -3% | [16]; at 3.7 µM -2% | [16]; [17] 0% | [16]; at 11.0 µM -10% | [1]; at 1.2 µM -4% | [1]; at 3.7 µM -7% | [1]; at 11.0 µM -12% | [2]; at 1.2 µM -3% | [2]; at 3.7 µM -6% | [2]; at 11.0 µM -6% | [3]; at 1.2 µM -3% | [3]; at 3.7 µM -4% | [3]; at 11.0 µM -6% | [4]; [17] -7% | [5]; at 1.2 µM -5% | [5]; at 3.7 µM -6% | [5]; at 11.0 µM -6%

COc1ccc2cc3c4cc5c(cc4cc[n+]3cc2c1OC)OCO5
active: [6]; at 11.0 µM 75% | [6]; at 33.0 µM 94% | [6]; at 100.0 µM 97% | [7]; at 33.0 µM 84% | [7]; at 100.0 µM 95% | [8]; at 33.0 µM 77% | [8]; at 100.0 µM 88% | [9]; at 33.0 µM 89% | [9]; at 100.0 µM 97% | [10]; at 3.7 µM 70% | [10]; [17] 76% | [10]; at 11.0 µM 88% | [10]; at 33.0 µM 94% | [10]; [18] 96% | [10]; at 50.0 µM 97.1% | [10]; at 100.0 µM 97% | [11]; at 33.0 µM 89% | [11]; [18] 97% | [11]; at 50.0 µM 92.2% | [11]; at 100.0 µM 97% | [12]; at 11.0 µM 78% | [12]; at 33.0 µM 96% | [12]; at 100.0 µM 98% | [13]; [18] 97% | [13]; at 50.0 µM 93.3% | [14]; at 33.0 µM 79% | [14]; at 100.0 µM 97% | [15]; [18] 94% | [15]; at 50.0 µM 89.2% | [16]; at 33.0 µM 88% | [16]; [18] 96% | [16]; at 50.0 µM 97.6% | [16]; at 100.0 µM 98% | [1]; at 33.0 µM 87% | [1]; at 100.0 µM 97% | [2]; at 33.0 µM 87% | [2]; at 100.0 µM 97% | [3]; at 11.0 µM 83% | [3]; at 33.0 µM 96% | [3]; at 100.0 µM 98% | [4]; [18] 97% | [4]; at 50.0 µM 97% | [5]; at 33.0 µM 89% | [5]; at 100.0 µM 97%
inactive: [6]; at 1.2 µM 22% | [6]; at 3.7 µM 48% | [7]; at 1.2 µM 8% | [7]; at 3.7 µM 29% | [7]; at 11.0 µM 50% | [8]; at 1.2 µM 0% | [8]; at 3.7 µM 20% | [8]; at 11.0 µM 60% | [9]; at 1.2 µM 15% | [9]; at 3.7 µM 39% | [9]; at 11.0 µM 62% | [10]; at 1.2 µM 33% | [11]; at 1.2 µM 9% | [11]; at 3.7 µM 32% | [11]; [17] 57% | [11]; at 11.0 µM 55% | [12]; at 1.2 µM 18% | [12]; at 3.7 µM 46% | [13]; [17] 68% | [14]; at 1.2 µM 13% | [14]; at 3.7 µM 29% | [14]; at 11.0 µM 49% | [15]; [17] 55% | [16]; at 1.2 µM 6% | [16]; at 3.7 µM 19% | [16]; [17] 43% | [16]; at 11.0 µM 46% | [1]; at 1.2 µM 38% | [1]; at 3.7 µM 32% | [1]; at 11.0 µM 62% | [2]; at 1.2 µM 12% | [2]; at 3.7 µM 31% | [2]; at 11.0 µM 53% | [3]; at 1.2 µM 24% | [3]; at 3.7 µM 28% | [4]; [17] 63% | [5]; at 1.2 µM 8% | [5]; at 3.7 µM 28% | [5]; at 11.0 µM 53%
